Target: T1, Rbm38-FF (Mus musculus, UniProt Q62176 1-237)
T1 sequence: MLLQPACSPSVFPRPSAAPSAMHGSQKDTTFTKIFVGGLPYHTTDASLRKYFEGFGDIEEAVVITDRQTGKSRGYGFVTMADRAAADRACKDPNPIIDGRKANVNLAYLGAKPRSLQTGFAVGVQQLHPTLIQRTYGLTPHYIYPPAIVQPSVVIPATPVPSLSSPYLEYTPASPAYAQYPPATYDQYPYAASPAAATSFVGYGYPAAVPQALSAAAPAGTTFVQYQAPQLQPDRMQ
Assay: SELEX-Seq; 16 mM HEPES pH 7.9, 150 mM KCl, 2 mM MgCl2, 60 uM EDTA, 1 mM DTT, 6% glycerol, 0.01 ug/uL heparin, 0.15 mM PMSF, 0.2 U/uL SUPERase-In, room temperature, 30 min; high values mean tight binding
Conditions: protein: recombinant; tags: C-terminal 2xFLAG with TEV remnant (SBP removed by TEV cleavage); ssRNA

| Sequence | binding signal |
| --- | --- |
| GGGUGUG | 0.0067 fraction of reads |
| UGUUGUG | 0.00859 fraction of reads |
| GUGUGGU | 0.00929 fraction of reads |
| GUGUGUG | 0.016 fraction of reads |
| UGGUGUG | 0.00917 fraction of reads |
| GAGUGUG | 0.00663 fraction of reads |
| GUGUGUA | 0.00612 fraction of reads |
| UGUGUGU | 0.0159 fraction of reads |
| GUGCGUG | 0.0063 fraction of reads |
| UGUGGUG | 0.00628 fraction of reads |
| AGUGUGU | 0.0103 fraction of reads |
| AUGUGUG | 0.00771 fraction of reads |
| GUGUUUG | 0.00702 fraction of reads |
| GUUGUGU | 0.00961 fraction of reads |
| UGCGUGU | 0.00637 fraction of reads |
| GUUUGUG | 0.00579 fraction of reads |
| GGUGUGG | 0.00694 fraction of reads |
| GGUGUGU | 0.0109 fraction of reads |

| Sequence | binding signal |
| --- | --- |
| GUGUGUU | 0.0136 fraction of reads |
| GUGUGGG | 0.00755 fraction of reads |
| UUGUGUU | 0.00601 fraction of reads |
| UGUGUUG | 0.00826 fraction of reads |
| UGUGUUU | 0.00792 fraction of reads |
| GUGUGUC | 0.00739 fraction of reads |
| UUGUGUG | 0.00989 fraction of reads |
| GCGUGUG | 0.00853 fraction of reads |
| UUUGUGU | 0.00629 fraction of reads |
| UGUGUGG | 0.00894 fraction of reads |
| UGUGUGC | 0.00732 fraction of reads |
| CGGUGUG | 0.00653 fraction of reads |
| GUGGUGU | 0.00782 fraction of reads |
| CGUGUGU | 0.01 fraction of reads |
| CAGUGUG | 0.00615 fraction of reads |
| GGCGUGU | 0.00692 fraction of reads |
| GUGUGCG | 0.00564 fraction of reads |
| GUGUUGU | 0.00863 fraction of reads |

Reference: publication PMC3820963, “The RNA Binding Protein RBM38 (RNPC1) Regulates Splicing during Late Erythroid Differentiation”
